VACV mCherry inh: inhibitors of vaccinia virus infection (mCherry reporter signal); Potency, µM (doses to about 36.5 µM), for inactives: at the top dose activity change, negative = inhibition, hits mostly inhibitors; 310,000 tested, 0.63% active; Vaccinia virus mCherry reporter infection, fluorescence; calls by dose curve; tested in A549 cells; also: nearly all actives have a fitted effect of over 35% in size
Vaccinia Venus: vaccinia inhibition (Venus reporter) | Potency, µM (series often up to 36.5 µM), for the others: at the top dose activity change, negative = inhibition, hits mostly inhibitors | AID 720580 | Vaccinia virus Venus reporter expression, fluorescence | 330,000 tested, 0.46% active; calls by dose curve; tested in A549 cells; also: nearly all actives have a fitted effect of over 30% in size
Marburg entry inh: blocks Marburg virus binding to or entry into cells; AID 540276; Marburg virus pseudotyped entry inhibition, cell reporter; Potency, µM (series often up to 37.8 µM), for the others: at the highest dose activity change, negative = inhibition, hits mostly inhibitors; 300,000 tested, 1.8% active; calls by dose curve; tested in HEK293 cells
HCV inhibitor: blocks hepatitis C virus. Huh7.5.1 HCVcc-Cre infection, luciferase reporter, 44 h. Potency, µM (titrated, usually from 41.8 µM), for inactives: top-dose activity change, negative = inhibition, usual class: inhibitors. 340,000 tested, 3.4% active; active = well fitted inhibition curve with a large enough effect; inconclusive = small, poorly fitted or top-dose-only effect, or another doubt; inactive = no such curve, though single readings can be large or run the other way
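A cell-based infection assay in which seeded cells (1,000 per well) receive test compound after 4 h, are inoculated with HCVcc-Cre at approximately 0.5 moi, and are incubated 44 h before luminescence detection.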
LASV entry inh: Lassa virus entry inhibition; Potency, µM (series often up to 37.9 µM), without a hit: at the top dose activity change, negative = inhibition, most hits filed as inhibitors; Lassa virus pseudotype entry inhibition, cell reporter; AID 540256; 300,000 tested, 1.2% active; calls by dose curve; tested in HEK293 cells; also: nearly all actives have a fitted effect of over 50% in size
Starred values were filed as active, the others as inactive; i = inactive; ? = inconclusive; . = no result shown; ! = repeats disagree; [ ] = dose if it differs, or a comment. Hits are enriched below; roughly 4.6% of the tested compounds scored in any of these assays. % is scaled to controls: 0 for no effect and ±100 for the full control effect; potency is read from the fitted curve at half-maximal effect.

SMILES	VACV mCherry inh	Vaccinia Venus	Marburg entry inh	HCV inhibitor	LASV entry inh
CS(=O)(=O)N1CCN(c2ccccc2NC(=O)c2ccc(-c3ccc(Cl)cc3Cl)o2)CC1	.	2.0%	?	-5.3%	?
CCN(CC)S(=O)(=O)c1cc(NC(=O)C(C)N2CC=C(c3ccccc3)CC2)ccc1C (centres undefined)	?	-29.2%	?	11.2µM*	16.4µM*
Fc1ccc(-[n+]2nc(Nc3ccccc3)sc2-c2c(Cl)cccc2Cl)cc1	?	?	.	10µM*	.
CCN(CC)S(=O)(=O)c1cccc(NC(=O)COc2ccc(F)cc2Br)c1	-10.1%	-10.0%	?	11.2µM*	-22.1%
CC(NC(=O)C1CCOCC1)c1nnc2n1CCN(Cc1ccc3cccnc3c1)CC2 (centres undefined)	-7.6%	-6.1%	.	.	.
CCC(=O)Nc1ccc(NC(=O)c2ccccn2)cn1	-18.3%	-4.0%	?	12.3%	10µM*
Cc1cccc(NC(=O)c2cc3c(=O)n(Cc4cccnc4)ccc3nc2C)c1	i	-7.3%	.	.	20.5%[46.1 µM]
CCOC(=O)c1cnc(SCc2ccc(C(C)(C)C)cc2)nc1N	.	.	-2.6%	?	4.11µM*
C#CC(=O)N(c1cc(OC)ccc1OC)C(C(=O)NC1CCCC1)c1cccs1 (centres undefined)	11.2µM*	10µM*	2µM*	.	3.55µM*
COc1ccc(NC(=O)c2oc3ccc(S(=O)(=O)N4CCC5(CC4)OCCO5)cc3c2C)cc1	.	.	20.6µM*!	12.6µM*	?
CC(C)C(=O)Nc1ccc(NC(=O)c2ccccn2)cn1	-8.8%	-8.1%	11.2µM*	-0.7%	?
CCOC(=O)c1ccc(NC(=O)c2nc[nH]c2C(=O)N[C@@H](Cc2ccccc2)C(=O)OC(C)(C)C)cc1	12.6µM*	?	-1.4%	49.1%	.
CCOC(=O)Nc1ccc(/C=C/c2ccnc3ccccc23)cc1	-16.8%	?	.	.	.
CC(=O)Nc1ccc(C(=O)COC(=O)c2cccs2)c(F)c1	.	.	.	9.1%	.
CCCC(=O)N1CCN(c2ccc(NC(=O)c3cc4ccccc4o3)cc2)CC1	.	-16.2%	?	10µM*	-18.3%
Cc1cc(S(=O)(=O)N2CCN(Cc3noc(CCC(=O)N4CCCCC4)n3)CC2)ccc1F	-10.1%	-5.6%	.	.	7.9%[46.1 µM]
CCOC(=O)CN1CCC(c2cc(-c3ccc(Cl)cc3)n[nH]2)CC1	.	.	.	-18.2%	.
COCCc1nn2c(=O)cc(COC(=O)c3ccc4c(c3)OCO4)nc2s1	-16.9%	-10.1%	.	.	3.2%[46.1 µM]
N#Cc1c([N+](=O)[O-])cc([N+](=O)[O-])cc1S(=O)(=O)Cc1ccccc1	?	?	?	10µM*	11.2µM*
CCOc1ccc(NC(=O)Cn2c(=O)n(-c3cccc(OC)c3)c(=O)c3c4c(sc32)CCCC4)cc1	-7.4%	-6.2%	1.7%[46.1 µM]	.	3.0%[46.1 µM]
COc1ccc2c(c1)oc(=O)c1c3ccccc3[nH]c21	.	.	.	3.55µM*	.
COc1ccccc1C(=O)N(Cc1cc2cc3c(cc2nc1N(C)C)OCO3)CC1CCCO1 (centres undefined)	-7.8%	-2.5%	.	.	.
O=C(NNc1c2ccccc2nc2ccccc12)c1ccc(Cl)cc1	i	-6.4%	?	?	-5.7%[46.1 µM]
O=C(N/N=C/c1ccc([N+](=O)[O-])o1)c1cc(-c2ccncc2)nc2ccccc12	.	.	?	10µM*	?
COc1ccc(CN2CCN(C(c3ccc(F)cc3)c3ccc(F)cc3)CC2)c(OC)c1OC	-9.3%	-20.1%	.	1µM*	.
SMILES	VACV mCherry inh	Vaccinia Venus	Marburg entry inh	HCV inhibitor	LASV entry inh
Brc1ccc(-c2cn3nc4c(nc3n2)CCCC4)cc1	i	-7.2%	5.01µM*	-15.1%	?
COc1cccc(-c2nc(NC3CCCC3)c3ccccc3n2)c1O	.	.	.	2.82µM*	.
COCCn1c(SCC(=O)Nc2ccc(F)c(Cl)c2)nc2c(oc3ccccc32)c1=O	?	-21.7%	11.6%[46.1 µM]	.	.
Cc1ccnc(NC(=O)CCNC(=O)c2ccccc2Cl)c1	-14.2%	-8.8%	?	9.8%	26.3%[46.1 µM]
C#CCCCO/N=C1\C[C@@H](O)[C@@H](O)[C@@H]2[C@@H]3C(=O)N(c4ccc(F)cc4F)C(=O)[C@@H]3CC[C@H]12	.	.	-6.1%[14.2 µM]	.	.
CC[C@]12c3[nH]c4ccccc4c3CCN1C(=O)C(CC(=O)NCC13CC4CC(CC(C4)C1)C3)C[C@@H]2C(=O)N1CCN(C(=O)c2ccco2)CC1 (some centres undefined)	i	?	.	11.2µM*	.
COc1cccc2sc(Nc3nc4ccc(NC(C)=O)cc4s3)nc12	i	-28.9%	7.31µM*	4.47µM*	?
COC(=O)C1=C[C@@]2(c3ccc(F)cc3[C@@H](OC)[C@@H]2C)[C@@H]2C=C[C@H]1C2	.	.	2.1%[14.2 µM]	.	.
CC(C)OC(=O)c1cccc(NC(=O)Cn2nnc3sc4c(c3c2=O)CCCC4)c1	-7.9%	-11.4%	-16.4%[46.1 µM]	.	20.0%[46.1 µM]
COc1cc(/C=C2/NC(=O)N(CC(=O)Nc3cccc(C)c3)C2=O)ccc1OCC(N)=O	-0.8%	-8.1%	-1.9%[14.2 µM]	10µM*	-29.7%

Screening results as filed in PubChem.
